This is an account of results in PubChem BioAssay (EPA / NIEHS).

Each structure is given as a SMILES string. Values joined by “and” are separate entries in the source; they are usually repeats but may differ in a detail not shown here. Identical values can stand only once. Records with an inconclusive call do not appear. The source holds several records for some structures; these can differ, active in one and inactive in another. Active and inactive are the calls of the source. How the source made its calls, unless noted: active means hit-call score of the fitted dose curve at least 0.9, where 1 is the maximum; inactive means score below 0.9.

The target of assay [1] is Paired box protein Pax-6 (Homo sapiens) (UniProt P26367). The assay is described as follows: ATG_Pax6_CIS: Attagene CIS-FACTORIAL HepG2 Assay for human Paired Box 6 (PAX6) (AID 2282956). Conditions: HepG2 CIS-FACTORIAL PAX6 reporter transcription, RNA readout; actives raise or lower the signal. In outline:
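Multiplexed cis-reporter HepG2 system; 24 h treatment; reporter mRNA read by RT-PCR/CE fluorescence; bidirectional fit vs DMSO.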

Assay [2] in a line: ATG_PXRE_CIS: Attagene CIS-FACTORIAL HepG2 Assay for human Pregnane X Receptor Element (PXRE) (AID 2282957). As to conditions: HepG2 Attagene CIS-FACTORIAL PXRE reporter, mRNA; actives raise or lower the signal. In outline: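 HepG2 cells transiently transfected with cis-regulated multiple reporter transcription units; endogenous factor activity measured as reporter mRNA 24 h after dosing. RT-PCR, fluorescent primer extension, HpaI digestion, capillary electrophoresis; bidirectional fit versus DMSO baseline.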

Assay [3] can be described thus: ATG_PPRE_CIS: Attagene CIS-FACTORIAL HepG2 Assay for human Peroxisome Proliferator-activated Response Element (PPRE) (AID 2282958). Conditions: HepG2 PPRE cis-element reporter, Attagene transcription factor profiling; actives raise or lower the signal. In outline: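 In this cell-based multiplex, a PPRE cis element drives a reporter sequence in transiently transfected HepG2 cells. Following 24 h treatment, labeled cDNA amplicons are sized and quantified by capillary electrophoresis, with DMSO defining baseline.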

Assay [4] in a line: ATG_RORE_CIS: Attagene CIS-FACTORIAL HepG2 Assay for human RAR-related Orphan Receptor Element (RORE) (AID 2282959). As to conditions: HepG2 Attagene cis-factorial RORE reporter, mRNA; actives raise or lower the signal. In a few lines: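 Endogenous factor activity at a cis response element is read as reporter transcript levels in HepG2 cells, 24 h post-dose. Transcripts are quantified by RT-PCR with capillary electrophoresis, and data fitted in both directions against DMSO.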

A short description of assay [5]: ATG_Sox_CIS: Attagene CIS-FACTORIAL HepG2 Assay for human SRY-box transcription factor (SOX) (AID 2282960). Conditions: HepG2 Attagene cis-factorial SOX reporter, mRNA; actives raise or lower the signal. In outline:
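Measures mRNA induction of a SOX1-associated reporter in HepG2 after 24 h dosing. Fluorescently labelled RT-PCR fragments are separated by capillary electrophoresis, and gain or loss relative to DMSO control is fitted.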

For assay [6], the target named is Transcription factor Sp1 (Homo sapiens) (UniProt P08047). The assay is described as follows: ATG_Sp1_CIS: Attagene CIS-FACTORIAL HepG2 Assay for human Specificity Protein 1 (Sp1) (AID 2282961). Conditions: HepG2 Sp1 cis-reporter transcription, actives raise or lower the signal. In outline: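 Cells: HepG2, transiently transfected with cis-regulated multiplexed reporters. Exposure: 24 h. Detection: reporter transcripts amplified, fluorescently labeled, restriction-digested and sized by capillary electrophoresis. Analysis: bidirectional fit relative to DMSO.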

Assay [7] in a line: ATG_SREBP_CIS: Attagene CIS-FACTORIAL HepG2 Assay for human Sterol Regulatory Element Binding (SREBP) (AID 2282962). Conditions: HepG2 Attagene cis-factorial SREBP reporter, mRNA; actives raise or lower the signal. In a few lines: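 mRNA induction of transfected cis-promoter reporters in HepG2 cells, 24 h post-dose. Detection: RT-PCR with 6-FAM-labelled products, HpaI digest, capillary electrophoresis. DMSO served as negative control and baseline.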

The target of assay [8] is Signal transducer and activator of transcription 3 (Homo sapiens) (UniProt P40763). The assay is described as follows: ATG_STAT3_CIS: Attagene CIS-FACTORIAL HepG2 Assay for human Signal Transducer and Activator of Transcription 3 (STAT3) (AID 2282963). As to conditions: HepG2, Attagene cis-factorial STAT3 reporter transcription; actives raise or lower the signal. In outline:
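Endogenous STAT3-responsive cis-element activity was read in transiently transfected HepG2 cells after 24 h treatment. Reporter transcripts were quantified via RT-PCR and capillary electrophoresis, with DMSO as negative control and bidirectional curve fitting.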

A short description of assay [9]: ATG_TA_CIS: Attagene CIS-FACTORIAL HepG2 Assay for human TA Basal Promoter (AID 2282964). Conditions: HepG2 Attagene CIS-factorial TA basal promoter reporter; actives raise or lower the signal. In outline:
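Steps: transfect HepG2 with MRTUs; dose 24 h; isolate RNA, DNase-treat, reverse-transcribe; PCR and FAM-label reporter cDNA; digest with HpaI 2h at 37 C; run capillary electrophoresis. Activity fitted both directions against DMSO.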

A short description of assay [10]: ATG_TCF_b_cat_CIS: Attagene CIS-FACTORIAL HepG2 Assay for human T-Cell-Factor with beta-catenin (TCF/b-cat) (AID 2282965). Conditions: HepG2 TCF/beta-catenin cis-reporter transcription, actives raise or lower the signal. In outline: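 Endogenous TCF/LEF activity read as reporter transcript level via RT-PCR and capillary electrophoresis fluorescence in transfected HepG2, 24 h exposure; gain or loss of signal fitted against DMSO controls.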

Assay [11] in a line: ATG_TAL_CIS: Attagene CIS-FACTORIAL HepG2 Assay for human TAL Basal Promoter (AID 2282966).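 Further: background control endpoint measuring basal TAL promoter reporter mRNA not a specific factor.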 Conditions: HepG2 Attagene cis-factorial TAL promoter reporter; actives raise or lower the signal. In outline: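 HepG2 cells were transiently transfected with promoter-driven multiplexed reporter units and dosed for 24 h. Reporter mRNA was measured by RT-PCR with capillary electrophoresis fluorescence; bidirectional fits used DMSO as baseline, serving as a background control.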

Assay [12] can be described thus: ATG_TGFb_CIS: Attagene CIS-FACTORIAL HepG2 Assay for human Transforming Growth Factor (TGF) (AID 2282967). Conditions: HepG2 Attagene CIS TGFb reporter, mRNA transcription; actives raise or lower the signal. In outline:
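Cells were dosed for 24 hours, after which total RNA was reverse-transcribed and reporter sequences amplified, labeled and sized by capillary electrophoresis. Activity was fitted in both directions against DMSO.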

A short description of assay [13]: ATG_VDRE_CIS: Attagene CIS-FACTORIAL HepG2 Assay for human Vitamin D Receptor Element (VDRE) (AID 2282968). Conditions: HepG2 VDRE cis-reporter transcription, actives raise or lower the signal. In a few lines: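 Reporter mRNA induction, quantified by capillary electrophoresis of fluorescently labelled RT-PCR products, was read 24 h after dosing HepG2 cells carrying transiently transfected cis-regulated reporter units; gain or loss relative to DMSO.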

Assay [14] deals with Nuclear receptor subfamily 1 group I member 3 (Homo sapiens) (UniProt Q14994). The assay is described as follows: ATG_CAR_TRANS: Attagene TRANS-FACTORIAL HepG2 Assay for human Constitutive Androstane Receptor (CAR) (AID 2282969; active means hit-call score of the fitted dose curve at least 0.9, where 1 is the maximum;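 further: activators raise reporter mRNA above DMSO so AC50 marks induction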). Conditions: HepG2 Attagene TRANS-FACTORIAL CAR reporter. In a few lines:
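Readout is reporter mRNA induction, quantified by fluorescent primer extension and capillary electrophoresis after RT-PCR. Cells were HepG2 transiently carrying chimeric NR-Gal4 constructs with GAL4-UAS reporters, treated for 24 h; activity scored upward from DMSO.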

In assay [15] the target is Estrogen receptor (Homo sapiens) (UniProt P03372). Description: ATG_ERa_TRANS: Attagene TRANS-FACTORIAL HepG2 Assay for human Estrogen Receptor alpha (ERa) (AID 2282970; active means hit-call score of the fitted dose curve at least 0.9, where 1 is the maximum). Conditions: HepG2 Attagene TRANS ERa GAL4 reporter, mRNA. In a few lines: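 HepG2 cells transiently transfected with multiplexed GAL4-UAS reporter units; ERa activity read via exogenous chimeric NR-Gal4 protein. After 24 hour compound exposure, reporter mRNA measured by RT-PCR with 6-FAM labelling and capillary electrophoresis; gain-of-signal fitted relative to DMSO.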

Assay [16] deals with Steroid hormone receptor ERR1 (Homo sapiens) (UniProt P11474). Description: ATG_ERRa_TRANS: Attagene TRANS-FACTORIAL HepG2 Assay for human Estrogen-Related Receptor alpha (ERRa) (AID 2282971; active means hit-call score of the fitted dose curve at least 0.9, where 1 is the maximum). As to conditions: HepG2 Attagene TRANS reporter, ERRa transactivation. In a few lines: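 HepG2 cells transiently transfected with multiplexed GAL4-UAS reporter units reading chimeric ERRa-Gal4 activity; 24 h compound exposure. Reporter mRNA measured by RT-PCR, 6-FAM labelling, HpaI digest and capillary electrophoresis; gain of signal fitted versus DMSO baseline.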

Assay [17] has as its target X-box-binding protein 1 (Homo sapiens) (UniProt P17861). The assay is described as follows: ATG_Xbp1_CIS: Attagene CIS-FACTORIAL HepG2 Assay for human X-box Binding Protein 1 (XBP1) (AID 2282972). As to conditions: HepG2 XBP1 cis-element reporter, Attagene multiplex; actives raise or lower the signal. In a few lines: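 Fluorescence-labelled cDNA fragments from reporter transcripts, separated by capillary electrophoresis, give the signal. Source: HepG2 cells transfected with promoter-driven reporter units, harvested 24 h post-dose. DMSO served as reference for bidirectional curve fitting.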

A short description of assay [18]: ATG_M_19_TRANS: Attagene TRANS-FACTORIAL HepG2 Assay for M19 Transcription Factor (Internal Marker) (AID 2282974; active means hit-call score of the fitted dose curve at least 0.9, where 1 is the maximum). Conditions: HepG2 Attagene TRANS-FACTORIAL M19 internal marker reporter. In a few lines:
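Reporter mRNA induction was measured in transfected HepG2 cells 24 h after dosing. Endpoint fitted upward relative to DMSO and serves as a background control within the multiplexed TRANS panel.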

The nature of assay [19]: ATG_GAL4_TRANS: Attagene TRANS-FACTORIAL HepG2 Assay for GAL4 (Internal Marker) (AID 2282976; active means hit-call score of the fitted dose curve at least 0.9, where 1 is the maximum). As to conditions: HepG2 Attagene TRANS GAL4 internal marker reporter. In outline:
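HepG2 cells transiently transfected with multiplexed GAL4-UAS reporter constructs were dosed for 24 h. Reporter mRNA was measured by RT-PCR, 6-FAM primer extension, HpaI digestion and capillary electrophoresis, and gain of signal was fitted relative to DMSO.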

Assay [20] has as its target Estrogen-related receptor gamma (Homo sapiens) (UniProt P62508). Description: ATG_ERRg_TRANS: Attagene TRANS-FACTORIAL HepG2 Assay for human Estrogen-Related Receptor gamma (ERRg) (AID 2282977; active means hit-call score of the fitted dose curve at least 0.9, where 1 is the maximum;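 further: hits increase reporter signal over DMSO so potencies reflect activators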). As to conditions: HepG2 Attagene TRANS reporter, ERRg transactivation. In a few lines:
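Transfect HepG2 with multiple GAL4-UAS reporter transcription units; dose chemicals 24 h; isolate RNA, reverse-transcribe with oligo(dT), PCR-amplify, label with 6-FAM, digest with HpaI; size fragments by capillary electrophoresis. DMSO serves as negative control.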

Chain of Nuclear receptor subfamily 1 group I member 3 (Homo sapiens) (Q14994 whole entry, looked up, the tested form may be a part): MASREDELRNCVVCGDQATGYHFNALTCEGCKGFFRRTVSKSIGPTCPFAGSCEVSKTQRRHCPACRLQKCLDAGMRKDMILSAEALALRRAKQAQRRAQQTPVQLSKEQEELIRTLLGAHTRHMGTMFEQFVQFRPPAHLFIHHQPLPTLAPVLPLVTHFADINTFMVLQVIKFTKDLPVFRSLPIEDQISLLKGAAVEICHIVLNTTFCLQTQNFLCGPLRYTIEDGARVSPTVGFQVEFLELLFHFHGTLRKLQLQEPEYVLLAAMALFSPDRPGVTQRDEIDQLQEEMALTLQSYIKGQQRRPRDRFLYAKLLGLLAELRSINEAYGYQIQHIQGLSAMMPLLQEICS
Chain of X-box-binding protein 1 (Homo sapiens) (P17861 whole entry, looked up, the tested form may be a part): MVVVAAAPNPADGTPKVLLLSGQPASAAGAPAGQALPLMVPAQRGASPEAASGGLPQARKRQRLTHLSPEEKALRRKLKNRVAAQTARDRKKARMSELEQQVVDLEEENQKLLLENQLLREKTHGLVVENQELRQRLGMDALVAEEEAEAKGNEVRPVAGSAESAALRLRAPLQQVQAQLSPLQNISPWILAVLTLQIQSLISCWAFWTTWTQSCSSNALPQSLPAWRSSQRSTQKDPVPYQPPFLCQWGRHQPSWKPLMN
Chain of Estrogen receptor (Homo sapiens) (P03372 whole entry, looked up, the tested form may be a part): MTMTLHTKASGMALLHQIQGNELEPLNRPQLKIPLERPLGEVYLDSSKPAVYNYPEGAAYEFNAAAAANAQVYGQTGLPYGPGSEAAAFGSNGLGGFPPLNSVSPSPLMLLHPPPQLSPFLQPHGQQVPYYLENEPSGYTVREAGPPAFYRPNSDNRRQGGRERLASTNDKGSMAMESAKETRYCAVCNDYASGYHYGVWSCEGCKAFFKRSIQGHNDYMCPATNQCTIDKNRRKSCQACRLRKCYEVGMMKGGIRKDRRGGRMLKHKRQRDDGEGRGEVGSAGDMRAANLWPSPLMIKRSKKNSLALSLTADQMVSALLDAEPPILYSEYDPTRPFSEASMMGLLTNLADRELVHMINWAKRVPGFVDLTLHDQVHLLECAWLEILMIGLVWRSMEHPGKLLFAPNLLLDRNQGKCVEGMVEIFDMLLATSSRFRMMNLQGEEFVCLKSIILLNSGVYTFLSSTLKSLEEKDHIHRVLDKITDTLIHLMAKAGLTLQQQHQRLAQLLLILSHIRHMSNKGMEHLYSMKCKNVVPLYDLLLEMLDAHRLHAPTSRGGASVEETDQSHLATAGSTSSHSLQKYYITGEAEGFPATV
Chain of Transcription factor Sp1 (Homo sapiens) (P08047 whole entry, looked up): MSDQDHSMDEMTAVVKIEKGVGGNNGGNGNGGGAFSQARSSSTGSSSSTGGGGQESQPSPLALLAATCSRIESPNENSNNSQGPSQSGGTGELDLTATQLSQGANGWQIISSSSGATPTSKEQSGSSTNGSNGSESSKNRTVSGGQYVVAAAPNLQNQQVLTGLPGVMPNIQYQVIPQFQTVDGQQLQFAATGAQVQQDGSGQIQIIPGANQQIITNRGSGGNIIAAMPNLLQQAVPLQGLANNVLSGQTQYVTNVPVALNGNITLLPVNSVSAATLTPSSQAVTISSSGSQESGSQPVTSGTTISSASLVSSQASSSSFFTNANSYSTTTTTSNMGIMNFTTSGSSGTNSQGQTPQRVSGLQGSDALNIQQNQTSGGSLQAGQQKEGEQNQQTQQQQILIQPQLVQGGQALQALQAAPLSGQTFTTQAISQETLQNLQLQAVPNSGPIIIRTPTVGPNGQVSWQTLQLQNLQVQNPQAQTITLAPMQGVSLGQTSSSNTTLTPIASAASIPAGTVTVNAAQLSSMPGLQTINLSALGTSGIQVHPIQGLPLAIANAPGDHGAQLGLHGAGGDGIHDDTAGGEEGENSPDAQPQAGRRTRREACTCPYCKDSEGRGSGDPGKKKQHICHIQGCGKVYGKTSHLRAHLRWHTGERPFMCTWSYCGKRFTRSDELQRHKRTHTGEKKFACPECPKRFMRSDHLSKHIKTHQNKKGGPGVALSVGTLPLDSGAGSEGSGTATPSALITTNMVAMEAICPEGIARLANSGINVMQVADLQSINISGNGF
Chain of Steroid hormone receptor ERR1 (Homo sapiens) (P11474 whole entry, looked up, the tested form may be a part): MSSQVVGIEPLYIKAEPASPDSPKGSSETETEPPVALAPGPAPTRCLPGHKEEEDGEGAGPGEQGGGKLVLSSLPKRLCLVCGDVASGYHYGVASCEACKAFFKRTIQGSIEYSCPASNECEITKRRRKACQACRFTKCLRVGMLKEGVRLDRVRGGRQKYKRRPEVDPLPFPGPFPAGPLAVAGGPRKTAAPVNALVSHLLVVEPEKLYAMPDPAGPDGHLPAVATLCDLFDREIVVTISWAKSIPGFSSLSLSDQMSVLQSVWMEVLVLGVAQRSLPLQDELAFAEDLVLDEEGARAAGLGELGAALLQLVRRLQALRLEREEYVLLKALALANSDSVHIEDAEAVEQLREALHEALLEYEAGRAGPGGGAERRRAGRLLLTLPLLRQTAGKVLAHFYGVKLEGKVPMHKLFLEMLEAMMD
Chain of Paired box protein Pax-6 (Homo sapiens) (P26367 whole entry, looked up): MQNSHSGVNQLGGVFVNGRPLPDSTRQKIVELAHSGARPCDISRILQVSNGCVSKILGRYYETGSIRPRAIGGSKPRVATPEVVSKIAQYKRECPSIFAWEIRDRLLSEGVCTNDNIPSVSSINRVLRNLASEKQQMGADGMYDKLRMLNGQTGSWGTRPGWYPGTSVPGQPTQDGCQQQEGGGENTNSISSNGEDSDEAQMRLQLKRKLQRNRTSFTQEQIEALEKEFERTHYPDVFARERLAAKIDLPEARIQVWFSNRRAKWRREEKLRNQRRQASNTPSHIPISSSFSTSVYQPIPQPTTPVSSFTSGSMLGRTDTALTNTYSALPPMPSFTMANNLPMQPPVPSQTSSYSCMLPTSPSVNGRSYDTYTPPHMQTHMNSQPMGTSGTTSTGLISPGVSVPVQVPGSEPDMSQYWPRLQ
Chain of Signal transducer and activator of transcription 3 (Homo sapiens) (P40763 whole entry, looked up): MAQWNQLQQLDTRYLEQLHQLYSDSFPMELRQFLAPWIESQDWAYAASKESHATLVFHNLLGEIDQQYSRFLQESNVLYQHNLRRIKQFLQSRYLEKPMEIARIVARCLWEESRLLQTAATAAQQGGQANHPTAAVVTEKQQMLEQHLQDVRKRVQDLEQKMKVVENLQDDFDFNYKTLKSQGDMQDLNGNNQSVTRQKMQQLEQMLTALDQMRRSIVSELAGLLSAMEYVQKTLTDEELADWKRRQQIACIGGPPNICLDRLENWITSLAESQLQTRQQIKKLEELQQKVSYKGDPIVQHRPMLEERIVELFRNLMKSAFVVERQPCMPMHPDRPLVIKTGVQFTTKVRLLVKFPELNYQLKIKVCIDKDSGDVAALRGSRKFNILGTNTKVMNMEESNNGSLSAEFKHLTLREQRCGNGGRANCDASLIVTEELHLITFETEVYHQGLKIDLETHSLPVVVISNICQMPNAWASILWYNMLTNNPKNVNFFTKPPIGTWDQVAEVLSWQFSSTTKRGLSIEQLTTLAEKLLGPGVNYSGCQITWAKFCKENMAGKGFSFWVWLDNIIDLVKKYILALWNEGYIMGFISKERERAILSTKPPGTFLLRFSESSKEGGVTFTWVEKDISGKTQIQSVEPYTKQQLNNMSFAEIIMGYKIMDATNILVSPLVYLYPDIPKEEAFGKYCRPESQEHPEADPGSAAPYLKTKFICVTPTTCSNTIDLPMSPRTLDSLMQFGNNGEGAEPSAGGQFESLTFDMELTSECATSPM
Chain of Estrogen-related receptor gamma (Homo sapiens) (P62508 whole entry, looked up, the tested form may be a part): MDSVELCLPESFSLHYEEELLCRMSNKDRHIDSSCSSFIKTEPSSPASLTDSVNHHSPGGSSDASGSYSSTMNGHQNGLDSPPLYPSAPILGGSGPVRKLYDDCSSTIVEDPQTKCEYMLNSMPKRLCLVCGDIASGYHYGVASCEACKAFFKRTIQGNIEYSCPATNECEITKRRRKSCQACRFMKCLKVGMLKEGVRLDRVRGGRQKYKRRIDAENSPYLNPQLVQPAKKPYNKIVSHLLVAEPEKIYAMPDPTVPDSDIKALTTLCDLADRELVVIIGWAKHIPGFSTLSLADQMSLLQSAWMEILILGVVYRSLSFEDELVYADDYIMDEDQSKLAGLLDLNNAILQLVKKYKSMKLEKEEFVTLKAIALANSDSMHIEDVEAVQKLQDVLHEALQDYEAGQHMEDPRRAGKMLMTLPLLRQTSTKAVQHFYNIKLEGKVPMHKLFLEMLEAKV

Consider `Cc1cccc2ccccc12`, for which the outcome in assay [1], in [2], in assay [3], in assay [4], in [5] and in assay [6] was inactive. The outcome in assay [7], in assay [8], in [9], in assay [10], in [11] and in assay [12] was inactive. The outcome in [13], in [14], in assay [15], in [16], in assay [17] and in assay [18] was inactive. In addition, in assay [19], the outcome was inactive.
On to `CCN(Cc1cccc(S(=O)(=O)O)c1)c1ccc(C(=C2C=CC(=[N+](CC)Cc3cccc(S(=O)(=O)O)c3)C=C2)c2ccccc2S(=O)(=O)[O-])cc1`, for which the result in [1], in assay [2], in [3], in assay [4], in assay [5] and in assay [6] was inactive. Also, the result in assay [7], in [8], in assay [9], in assay [10], in assay [11] and in assay [12] was inactive. Further, the compound was called inactive in assay [13], in assay [14], in assay [15], in [16] and in assay [20].
As for `Oc1ccccc1`, the compound was classed as inactive in assay [1], in assay [2], in assay [3], in [4], in assay [5] and in [6]. The result in [7], in [8], in [9], in assay [10], in assay [11] and in assay [12] was inactive. In addition, the compound was classed as inactive in assay [14], in assay [17], in assay [18] and in assay [19].
For the compound `CCCCOC(=O)CC(CC(=O)OCCCC)(OC(C)=O)C(=O)OCCCC`, the compound was classed as inactive in [1], in [3], in [4], in assay [5], in assay [6] and in assay [7]. The call in assay [8], in assay [9], in [11], in assay [12] and in assay [18] was inactive. Besides, the AC50 in [2] is 1.18 µM (active) and 705 nM (active); in [4], 27.5 µM (active); in assay [13], 8 µM (active) and 4.3 µM (active).
Regarding `CCCCCCCCOC(=O)c1cc(O)c(O)c(O)c1`, the compound was called inactive in [1], in assay [3], in assay [4], in assay [5], in assay [6] and in [7]. Further, the outcome in assay [8], in assay [9], in assay [10], in [11], in assay [12] and in assay [13] was inactive. The compound was called inactive in assay [14] and in assay [17]. Further, the AC50 is 11.1 µM (active) in assay [2] and 20 µM (active) in assay [15].
For the compound `CN1C(=O)N(c2ccccc2Br)Cc2cnc(Nc3ccc4c(c3)OCC(CO)O4)nc21` (stereo not drawn), the call in assay [1], in assay [2], in assay [5], in assay [6], in assay [8] and in assay [12] was inactive. The compound was called inactive in assay [16], in assay [18] and in assay [19]. In addition, the AC50 in assay [3] is 2.65 µM (active); in assay [4], 1.84 µM (active); in assay [7], 21.1 µM (active); in [9], 15.8 µM (active); in assay [10] it was 0.116 µM (active); in assay [11], 12.4 µM (active). The AC50 in assay [13] was 4.14 µM (active).
`CC1=CC(=O)/C(=C(/C)O)C(=O)O1`: the result in assay [1], in [2], in assay [3], in assay [4], in assay [5] and in assay [6] was inactive. Also, the result in [7], in assay [8], in assay [9], in assay [10], in assay [11] and in [12] was inactive. Moreover, the result in assay [13], in [15] and in assay [17] was inactive.
